# Results published in PMC7862700, “An all-to-all approach to the identification of sequence-specific readers for epigenetic DNA modifications on cytosine”.
# Columns and labels:
# Assay in all cases: DAPPL (digital affinity profiling via proximity ligation, sequencing); 10 mM Tris-HCl pH 7.5, 50 mM NaCl, 1 mM DTT, 4% glycerol, room temperature, 30 min; GST-TFs on glutathione beads, 16-mer random dsDNA library, 0.1% formaldehyde crosslink after washing; high values mean tight binding
# Settings in all cases: protein: recombinant; tags: N-terminal GST; dsDNA, one strand shown
# [1] = biological target: T1, FLI1 (Homo sapiens, UniProt Q01543 1-452)
# T1 sequence: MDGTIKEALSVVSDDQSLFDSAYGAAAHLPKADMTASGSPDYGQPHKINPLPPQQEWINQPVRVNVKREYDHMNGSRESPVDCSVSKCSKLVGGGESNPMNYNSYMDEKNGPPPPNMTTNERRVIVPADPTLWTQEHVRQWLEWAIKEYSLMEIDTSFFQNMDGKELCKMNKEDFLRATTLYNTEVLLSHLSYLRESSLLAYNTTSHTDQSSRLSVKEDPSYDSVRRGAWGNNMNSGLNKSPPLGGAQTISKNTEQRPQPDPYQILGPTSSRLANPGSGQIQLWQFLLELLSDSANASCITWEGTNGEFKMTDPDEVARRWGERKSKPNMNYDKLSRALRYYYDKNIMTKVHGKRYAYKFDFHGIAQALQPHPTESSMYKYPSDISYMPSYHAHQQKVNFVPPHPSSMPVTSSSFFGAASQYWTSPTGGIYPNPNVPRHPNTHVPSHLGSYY
# Outline: (§1)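 Pools were built from human transcription factors expressed in yeast as GST fusions, captured on glutathione beads and DNA-barcoded, along with a tag-only sample. Incubation with 200 nmole of a 16-mer random double-stranded DNA library lasted 30 min at room temperature in Tris/NaCl/DTT/glycerol buffer, and was followed by washing, 0.1% formaldehyde crosslinking, proximity ligation, PCR amplification and Illumina NextSeq500 sequencing. Binding signal is the quotient of each hexamer's read frequency for a factor and its frequency for the tag-only sample.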
# [2] = biological target: T2, GABPA (Homo sapiens, UniProt Q06546 1-454)
# T2 sequence: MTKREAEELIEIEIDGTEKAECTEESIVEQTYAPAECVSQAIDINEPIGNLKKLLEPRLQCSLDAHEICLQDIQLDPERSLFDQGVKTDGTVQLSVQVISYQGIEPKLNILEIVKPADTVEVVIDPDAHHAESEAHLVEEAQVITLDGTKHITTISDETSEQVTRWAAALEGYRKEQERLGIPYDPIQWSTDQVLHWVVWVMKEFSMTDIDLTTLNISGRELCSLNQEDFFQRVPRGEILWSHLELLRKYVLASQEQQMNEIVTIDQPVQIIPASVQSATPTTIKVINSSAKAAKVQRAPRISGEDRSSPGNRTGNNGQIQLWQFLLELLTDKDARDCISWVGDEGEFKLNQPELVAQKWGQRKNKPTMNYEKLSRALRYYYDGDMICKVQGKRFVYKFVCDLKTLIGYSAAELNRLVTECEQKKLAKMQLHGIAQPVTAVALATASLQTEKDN
# Outline: as §1
# [3] = biological target: T3, ERG (Homo sapiens, UniProt P11308 1-479)
# T3 sequence: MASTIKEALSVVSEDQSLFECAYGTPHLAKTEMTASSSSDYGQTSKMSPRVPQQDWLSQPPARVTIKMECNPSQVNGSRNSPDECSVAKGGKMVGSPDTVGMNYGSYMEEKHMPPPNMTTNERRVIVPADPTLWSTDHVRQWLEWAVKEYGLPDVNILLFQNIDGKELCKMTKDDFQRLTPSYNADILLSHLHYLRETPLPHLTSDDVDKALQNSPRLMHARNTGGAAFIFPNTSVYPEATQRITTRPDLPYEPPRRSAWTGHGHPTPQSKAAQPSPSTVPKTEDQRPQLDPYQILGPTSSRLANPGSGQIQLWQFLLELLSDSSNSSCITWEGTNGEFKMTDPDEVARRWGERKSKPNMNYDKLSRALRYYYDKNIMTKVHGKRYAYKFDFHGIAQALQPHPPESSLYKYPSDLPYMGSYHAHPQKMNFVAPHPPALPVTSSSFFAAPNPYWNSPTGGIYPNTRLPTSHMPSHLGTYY
# Outline: as §1
# [4] = biological target: ELF1 (Homo sapiens, UniProt P32519 1-619)
# Outline: as §1
# [5] = biological target: T4, EHF (Homo sapiens, UniProt Q9NZC4 1-300)
# T4 sequence: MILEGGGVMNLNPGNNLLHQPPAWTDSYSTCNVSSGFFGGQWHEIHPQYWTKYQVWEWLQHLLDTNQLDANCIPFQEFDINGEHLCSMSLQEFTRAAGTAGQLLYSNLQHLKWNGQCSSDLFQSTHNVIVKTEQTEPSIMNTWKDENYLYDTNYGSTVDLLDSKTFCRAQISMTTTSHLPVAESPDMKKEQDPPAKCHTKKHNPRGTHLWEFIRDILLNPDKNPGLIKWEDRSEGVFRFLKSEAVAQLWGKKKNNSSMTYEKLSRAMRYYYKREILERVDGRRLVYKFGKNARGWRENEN
# Outline: as §1
# [6] = biological target: SPI1 (Homo sapiens, UniProt P17947 1-270)
# Outline: as §1
# [7] = biological target: SPIB (Homo sapiens, UniProt Q01892 1-262)
# Outline: as §1
# [8] = biological target: T5, ELK3 (Homo sapiens, UniProt P41970 1-407)
# T5 sequence: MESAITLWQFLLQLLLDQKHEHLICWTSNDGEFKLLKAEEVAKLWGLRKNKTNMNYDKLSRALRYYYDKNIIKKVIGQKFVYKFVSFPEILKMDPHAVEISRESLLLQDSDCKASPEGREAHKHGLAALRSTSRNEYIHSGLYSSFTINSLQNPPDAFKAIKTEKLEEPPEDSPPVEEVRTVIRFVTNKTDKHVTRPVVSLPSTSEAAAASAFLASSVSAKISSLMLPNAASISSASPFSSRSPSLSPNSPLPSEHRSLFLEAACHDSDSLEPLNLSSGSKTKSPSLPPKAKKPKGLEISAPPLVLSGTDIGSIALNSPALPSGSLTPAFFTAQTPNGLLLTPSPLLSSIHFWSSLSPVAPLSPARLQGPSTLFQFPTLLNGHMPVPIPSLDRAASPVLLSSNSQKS
# Outline: as §1
# [9] = biological target: ETV5 (Homo sapiens, UniProt P41161 1-510)
# Outline: as §1
# [10] = biological target: ELF4 (Homo sapiens, UniProt Q99607 1-663)
# Outline: as §1
# [11] = biological target: T6, ETV2 (Homo sapiens, UniProt O00321 1-342)
# T6 sequence: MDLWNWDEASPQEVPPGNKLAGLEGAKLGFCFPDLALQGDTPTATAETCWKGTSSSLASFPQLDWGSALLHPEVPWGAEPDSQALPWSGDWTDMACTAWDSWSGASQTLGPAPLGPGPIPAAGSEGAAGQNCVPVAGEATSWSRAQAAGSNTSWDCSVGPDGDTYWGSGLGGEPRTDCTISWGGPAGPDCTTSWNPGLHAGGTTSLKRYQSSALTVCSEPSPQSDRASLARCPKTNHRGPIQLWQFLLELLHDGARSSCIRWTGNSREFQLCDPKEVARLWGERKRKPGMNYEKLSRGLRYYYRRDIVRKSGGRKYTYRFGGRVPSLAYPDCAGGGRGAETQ
# Outline: as §1
# [12] = biological target: T7, ELF3 (Homo sapiens, UniProt P78545 1-371)
# T7 sequence: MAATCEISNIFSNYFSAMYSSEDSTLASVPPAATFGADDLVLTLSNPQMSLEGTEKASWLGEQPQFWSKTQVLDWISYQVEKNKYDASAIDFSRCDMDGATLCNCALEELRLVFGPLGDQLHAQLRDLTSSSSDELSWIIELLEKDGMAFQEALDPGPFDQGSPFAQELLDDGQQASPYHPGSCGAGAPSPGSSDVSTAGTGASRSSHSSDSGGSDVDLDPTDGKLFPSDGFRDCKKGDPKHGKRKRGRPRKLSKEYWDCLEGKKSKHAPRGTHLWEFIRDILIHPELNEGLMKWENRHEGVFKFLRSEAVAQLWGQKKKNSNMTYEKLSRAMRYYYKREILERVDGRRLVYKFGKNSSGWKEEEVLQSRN
# Outline: as §1
# [13] = biological target: ETV1 (Homo sapiens, UniProt P50549 1-477)
# Outline: as §1
# [14] = biological target: T8, ERF (Homo sapiens, UniProt P50548 1-548)
# T8 sequence: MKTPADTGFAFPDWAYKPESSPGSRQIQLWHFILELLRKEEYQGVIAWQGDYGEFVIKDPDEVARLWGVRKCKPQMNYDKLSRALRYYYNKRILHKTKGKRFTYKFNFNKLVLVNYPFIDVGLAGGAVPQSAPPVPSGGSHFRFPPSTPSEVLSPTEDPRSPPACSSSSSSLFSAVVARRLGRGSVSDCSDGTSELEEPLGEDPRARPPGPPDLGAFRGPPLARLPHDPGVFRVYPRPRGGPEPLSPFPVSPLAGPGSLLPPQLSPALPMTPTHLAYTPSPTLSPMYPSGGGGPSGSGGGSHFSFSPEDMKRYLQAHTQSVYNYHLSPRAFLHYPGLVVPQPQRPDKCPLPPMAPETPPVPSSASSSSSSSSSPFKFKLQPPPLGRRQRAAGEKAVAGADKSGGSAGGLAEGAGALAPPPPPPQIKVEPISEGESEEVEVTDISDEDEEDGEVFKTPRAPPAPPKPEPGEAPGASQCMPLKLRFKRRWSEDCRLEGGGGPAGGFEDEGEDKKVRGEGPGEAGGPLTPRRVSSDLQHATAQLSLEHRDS
# Outline: as §1
# [15] = biological target: T9, ETV3L (Homo sapiens, UniProt Q6ZN32 1-361)
# T9 sequence: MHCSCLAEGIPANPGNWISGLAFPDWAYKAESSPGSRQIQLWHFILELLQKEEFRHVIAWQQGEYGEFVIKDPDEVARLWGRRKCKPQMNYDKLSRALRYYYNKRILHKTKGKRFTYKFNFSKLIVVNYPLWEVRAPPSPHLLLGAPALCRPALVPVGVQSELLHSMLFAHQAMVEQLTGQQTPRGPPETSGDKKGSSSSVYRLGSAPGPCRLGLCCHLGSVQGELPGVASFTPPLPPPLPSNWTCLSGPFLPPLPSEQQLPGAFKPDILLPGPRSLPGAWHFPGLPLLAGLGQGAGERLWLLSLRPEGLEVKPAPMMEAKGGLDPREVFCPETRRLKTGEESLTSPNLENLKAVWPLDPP
# Outline: as §1
# [16] = biological target: T10, ETS2 (Homo sapiens, UniProt P15036 1-469)
# T10 sequence: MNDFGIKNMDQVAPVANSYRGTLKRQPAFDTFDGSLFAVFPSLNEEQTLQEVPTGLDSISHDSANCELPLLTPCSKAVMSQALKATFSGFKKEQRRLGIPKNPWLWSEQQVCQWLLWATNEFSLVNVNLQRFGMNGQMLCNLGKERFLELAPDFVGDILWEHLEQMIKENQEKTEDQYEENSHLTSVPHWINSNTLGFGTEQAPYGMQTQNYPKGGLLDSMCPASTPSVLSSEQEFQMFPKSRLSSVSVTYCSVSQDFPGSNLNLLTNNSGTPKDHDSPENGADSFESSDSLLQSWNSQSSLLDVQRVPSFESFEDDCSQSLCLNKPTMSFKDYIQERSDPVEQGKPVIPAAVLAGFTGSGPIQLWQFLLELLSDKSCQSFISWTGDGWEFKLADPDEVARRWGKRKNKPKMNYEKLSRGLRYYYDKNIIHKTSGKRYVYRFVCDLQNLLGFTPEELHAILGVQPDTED
# Outline: as §1
# [17] = biological target: T11, ETV7 (Homo sapiens, UniProt Q9Y603 1-341)
# T11 sequence: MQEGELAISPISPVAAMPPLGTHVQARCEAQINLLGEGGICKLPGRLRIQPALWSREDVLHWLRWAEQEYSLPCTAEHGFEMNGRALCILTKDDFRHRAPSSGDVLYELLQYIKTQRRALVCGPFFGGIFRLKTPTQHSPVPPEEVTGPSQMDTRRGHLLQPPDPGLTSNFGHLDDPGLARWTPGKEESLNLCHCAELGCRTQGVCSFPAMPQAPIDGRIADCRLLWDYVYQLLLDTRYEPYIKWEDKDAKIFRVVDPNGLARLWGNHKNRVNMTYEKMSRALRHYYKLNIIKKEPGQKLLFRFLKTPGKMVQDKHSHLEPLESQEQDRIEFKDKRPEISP
# Outline: as §1
# [18] = biological target: T12, ETV3 (Homo sapiens, UniProt P41162-2 1-143)
# T12 sequence: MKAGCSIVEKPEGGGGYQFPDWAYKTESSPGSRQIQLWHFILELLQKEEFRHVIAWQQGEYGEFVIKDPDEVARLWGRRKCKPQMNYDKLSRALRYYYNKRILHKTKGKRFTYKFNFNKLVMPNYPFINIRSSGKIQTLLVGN
# Outline: as §1
# [19] = biological target: ETV6 (Homo sapiens, UniProt P41212 1-452)
# Outline: as §1
# ETV6, sequence (P41212 whole entry): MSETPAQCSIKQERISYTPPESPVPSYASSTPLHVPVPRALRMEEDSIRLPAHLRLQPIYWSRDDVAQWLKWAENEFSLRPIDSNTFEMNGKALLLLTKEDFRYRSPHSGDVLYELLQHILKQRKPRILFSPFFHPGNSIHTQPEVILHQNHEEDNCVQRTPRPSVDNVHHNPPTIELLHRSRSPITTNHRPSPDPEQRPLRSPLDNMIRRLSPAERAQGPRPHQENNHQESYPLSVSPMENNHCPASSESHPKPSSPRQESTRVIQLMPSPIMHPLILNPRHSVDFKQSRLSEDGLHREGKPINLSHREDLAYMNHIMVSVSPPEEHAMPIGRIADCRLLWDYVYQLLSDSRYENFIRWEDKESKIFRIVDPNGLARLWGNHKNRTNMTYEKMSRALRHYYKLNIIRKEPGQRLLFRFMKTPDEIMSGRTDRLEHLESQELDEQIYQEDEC
# ETV1, sequence (P50549 whole entry): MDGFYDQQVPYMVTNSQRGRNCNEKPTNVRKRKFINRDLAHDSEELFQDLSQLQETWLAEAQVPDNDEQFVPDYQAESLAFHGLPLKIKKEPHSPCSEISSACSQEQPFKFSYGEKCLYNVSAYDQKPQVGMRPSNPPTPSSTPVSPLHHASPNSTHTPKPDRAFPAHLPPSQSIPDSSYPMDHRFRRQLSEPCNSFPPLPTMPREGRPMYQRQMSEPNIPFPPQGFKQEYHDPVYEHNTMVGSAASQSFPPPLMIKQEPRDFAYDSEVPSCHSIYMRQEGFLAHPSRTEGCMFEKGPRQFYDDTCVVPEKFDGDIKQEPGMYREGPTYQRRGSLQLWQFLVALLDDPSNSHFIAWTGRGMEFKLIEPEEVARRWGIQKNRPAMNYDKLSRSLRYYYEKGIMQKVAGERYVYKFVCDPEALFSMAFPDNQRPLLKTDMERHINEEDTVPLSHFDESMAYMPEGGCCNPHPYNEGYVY
# ELF1, sequence (P32519 whole entry): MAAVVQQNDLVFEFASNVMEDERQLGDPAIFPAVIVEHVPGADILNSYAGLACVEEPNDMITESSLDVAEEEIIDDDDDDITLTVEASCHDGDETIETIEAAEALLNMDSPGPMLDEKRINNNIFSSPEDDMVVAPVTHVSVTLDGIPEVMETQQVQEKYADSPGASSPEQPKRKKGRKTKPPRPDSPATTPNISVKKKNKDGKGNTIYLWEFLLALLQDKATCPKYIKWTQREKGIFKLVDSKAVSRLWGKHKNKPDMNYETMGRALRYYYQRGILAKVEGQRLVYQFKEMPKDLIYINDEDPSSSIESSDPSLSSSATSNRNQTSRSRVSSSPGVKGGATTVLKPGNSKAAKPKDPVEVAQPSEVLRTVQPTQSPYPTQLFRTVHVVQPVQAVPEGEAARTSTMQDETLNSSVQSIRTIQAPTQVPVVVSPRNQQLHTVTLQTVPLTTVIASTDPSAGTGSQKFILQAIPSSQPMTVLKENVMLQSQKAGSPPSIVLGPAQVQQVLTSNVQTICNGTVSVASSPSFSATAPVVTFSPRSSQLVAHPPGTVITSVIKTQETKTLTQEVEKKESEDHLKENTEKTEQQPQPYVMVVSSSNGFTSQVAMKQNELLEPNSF
# SPIB, sequence (Q01892 whole entry): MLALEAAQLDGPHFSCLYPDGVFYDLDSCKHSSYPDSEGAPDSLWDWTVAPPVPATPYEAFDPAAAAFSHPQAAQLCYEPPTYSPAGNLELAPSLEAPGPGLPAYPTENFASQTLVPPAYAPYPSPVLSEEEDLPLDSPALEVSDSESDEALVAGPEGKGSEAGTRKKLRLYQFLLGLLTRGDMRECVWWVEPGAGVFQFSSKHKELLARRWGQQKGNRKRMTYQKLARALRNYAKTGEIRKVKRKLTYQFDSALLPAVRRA
# ETV5, sequence (P41161 whole entry): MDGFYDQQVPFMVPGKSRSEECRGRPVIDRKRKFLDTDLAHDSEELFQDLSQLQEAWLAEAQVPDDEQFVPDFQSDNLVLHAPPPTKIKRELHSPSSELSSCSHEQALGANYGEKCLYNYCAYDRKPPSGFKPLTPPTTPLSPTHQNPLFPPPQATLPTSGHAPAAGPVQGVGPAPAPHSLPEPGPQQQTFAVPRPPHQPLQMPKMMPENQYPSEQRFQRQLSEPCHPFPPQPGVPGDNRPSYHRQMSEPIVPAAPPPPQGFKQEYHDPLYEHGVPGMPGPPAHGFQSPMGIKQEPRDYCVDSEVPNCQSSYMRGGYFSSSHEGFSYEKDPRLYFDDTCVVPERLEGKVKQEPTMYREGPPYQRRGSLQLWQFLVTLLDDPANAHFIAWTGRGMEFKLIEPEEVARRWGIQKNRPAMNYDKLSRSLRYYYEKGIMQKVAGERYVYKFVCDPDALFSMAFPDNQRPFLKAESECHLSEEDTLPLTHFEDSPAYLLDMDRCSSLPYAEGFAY
# ELF4, sequence (Q99607 whole entry): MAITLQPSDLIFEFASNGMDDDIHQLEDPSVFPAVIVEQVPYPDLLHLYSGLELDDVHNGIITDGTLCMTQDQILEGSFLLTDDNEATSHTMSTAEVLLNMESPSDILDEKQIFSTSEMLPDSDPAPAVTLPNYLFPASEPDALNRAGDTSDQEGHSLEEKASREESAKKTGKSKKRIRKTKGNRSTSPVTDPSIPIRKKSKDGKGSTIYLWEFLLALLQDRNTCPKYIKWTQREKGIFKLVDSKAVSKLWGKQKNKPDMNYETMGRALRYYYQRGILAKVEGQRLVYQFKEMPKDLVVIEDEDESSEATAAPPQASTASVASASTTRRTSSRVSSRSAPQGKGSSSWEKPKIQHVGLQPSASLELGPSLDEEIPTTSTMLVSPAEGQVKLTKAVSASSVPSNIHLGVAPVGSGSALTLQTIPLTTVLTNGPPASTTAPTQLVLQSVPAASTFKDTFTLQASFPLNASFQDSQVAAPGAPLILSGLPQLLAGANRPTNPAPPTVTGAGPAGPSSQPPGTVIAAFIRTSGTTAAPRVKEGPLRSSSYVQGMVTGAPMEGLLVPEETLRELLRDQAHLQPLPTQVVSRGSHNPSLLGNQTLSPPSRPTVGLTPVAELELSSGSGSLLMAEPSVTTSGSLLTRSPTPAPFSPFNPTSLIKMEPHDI
sequence,measurement,setting,value
GTCCTG,binding signal,[1],"1.09 fold enrichment (6-mer frequency, TF over GST control)"
same,binding signal,[2],"1.05 fold enrichment (6-mer frequency, TF over GST control)"
same,binding signal,[3],"1.17 fold enrichment (6-mer frequency, TF over GST control)"
same,binding signal,[4],"1.15 fold enrichment (6-mer frequency, TF over GST control)"
same,binding signal,[5],"1.09 fold enrichment (6-mer frequency, TF over GST control)"
same,binding signal,[6],"1.16 fold enrichment (6-mer frequency, TF over GST control)"
same,binding signal,[7],"1.15 fold enrichment (6-mer frequency, TF over GST control)"
same,binding signal,[8],"1.05 fold enrichment (6-mer frequency, TF over GST control)"
same,binding signal,[9],"1.08 fold enrichment (6-mer frequency, TF over GST control)"
same,binding signal,[10],"1.09 fold enrichment (6-mer frequency, TF over GST control)"
same,binding signal,[11],"1.29 fold enrichment (6-mer frequency, TF over GST control)"
same,binding signal,[12],"1.07 fold enrichment (6-mer frequency, TF over GST control)"
same,binding signal,[13],"1.17 fold enrichment (6-mer frequency, TF over GST control)"
same,binding signal,[14],"1.08 fold enrichment (6-mer frequency, TF over GST control)"
same,binding signal,[15],"1.19 fold enrichment (6-mer frequency, TF over GST control)"
same,binding signal,[16],"1.02 fold enrichment (6-mer frequency, TF over GST control)"
same,binding signal,[17],"1.26 fold enrichment (6-mer frequency, TF over GST control)"
same,binding signal,[18],"1.2 fold enrichment (6-mer frequency, TF over GST control)"
same,binding signal,[19],"1.16 fold enrichment (6-mer frequency, TF over GST control)"
